Hit rate of the full screen: of about 350,000 compounds, about 2,300 (0.66%) were called active.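 Rule for the calls: active = mean inhibition of at least 50% after viability correction, with every replicate also passing that limit; inconclusive = mean reaches 50% but only one of two replicates passes; inactive = the rest.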 Only a selection was taken, and actives are over-represented in it overall.
Experiment: EWS/Fli-driven NR0B1 reporter inhibitors, primary screen, A673 cells, NR0B1 luciferase, luminescence, MLPCN library (AID 651661);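 note: firefly luciferase signal divided by Alamar Blue viability fluorescence both relative to DMSO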
Conditions: viability-normalised, at 12.6 µM, hits give high values
In the case of `CO[C@H]1CN(C)C(=O)c2ccc(NC(=O)C3CCC3)cc2OC[C@@H](C)NC[C@H]1C`, the inhibition is reported as 10.2% (inactive). With `CN(CC(=O)NCc1ccc2c(c1)OCO2)CC(=O)Nc1ccc(F)c(F)c1F` the inhibition was 3.77% (inactive). For `CCNC(=O)Nc1ccc2c(c1)C(=O)N(C)[C@H]1CC[C@@H](CC(=O)N[C@H](C)c3ccccc3)O[C@@H]1CO2`, the inhibition was 0.627% (inactive). With `CCC(=O)N(C)C[C@H]1Oc2cc(-c3ccccc3F)ccc2S(=O)(=O)N([C@H](C)CO)C[C@@H]1C` the inhibition was 1.15% (inactive). With `O=C1/C(=C/c2ccc(F)cc2)SC(=S)N1CCCC(=O)N1CCCCC1CCO` (stereo not drawn) the inhibition was -2.88% (inactive). For `COc1cccc(S(=O)(=O)N2C[C@@H](O)COC[C@@H]3O[C@H](CC(=O)N4CCN(C)CC4)CC[C@H]32)c1`, the inhibition was 2.56% (inactive). In the case of `C[C@H](CO)N1C[C@H](C)[C@@H](CN(C)CC2CC2)OCCCC[C@H](C)Oc2ccc(NC(=O)Cc3ccccc3)cc2C1=O`, the inhibition is reported as 32% (inactive). For `COC(=O)C1=C(C)N(Cc2ccc(C(F)(F)F)cc2)C(=NCc2ccc(C(F)(F)F)cc2)NC1c1cccc(Cl)c1` (stereo not drawn), the inhibition was 55.4% (active). With `Cn1cnc(S(=O)(=O)N2CC[C@@H]3[C@H]2c2cc(C#Cc4cccc(F)c4)ccc2N[C@@H]3CO)c1` the inhibition was 0.925% (inactive). For `CO[C@H]1CN(C)C(=O)c2ccc(NS(C)(=O)=O)cc2OC[C@@H](C)N(Cc2ccccc2)C[C@H]1C`, the inhibition was -2.52% (inactive). In the case of `CCOc1ccc(CCN2C(=O)c3cccnc3C2=O)cc1OCC`, the inhibition is reported as 9.92% (inactive). In the case of `CO[C@H]1CN(C)C(=O)c2ccc(NC(=O)NC(C)C)cc2OC[C@H](C)N(Cc2cncnc2)C[C@@H]1C`, the inhibition is reported as -9.44% (inactive). For `CCCNC(=O)N1CC2(C1)[C@@H](c1ccccc1)[C@@H](CO)N2C(=O)CC1CC1`, the inhibition was 2.39% (inactive). In the case of `COc1ccccc1-n1ccnc1SCC(=O)NC(C)(C)C`, the inhibition is reported as 0.699% (inactive). In the case of `CCn1c(SCC(=O)Nc2ccc3c(c2)OCCO3)nnc1-c1ccncc1`, the inhibition is reported as 4.78% (inactive). With `COc1ccc2c3c(n(C)c2c1)[C@@H](CO)N(C)CC31CN(S(=O)(=O)c2cccs2)C1` the inhibition was 3.63% (inactive). In the case of `CCOCCC(=O)Nc1ccc2c(c1)c(=O)n(C)n2-c1ccc2ccccc2c1`, the inhibition is reported as 56.3% (active). With `C[C@@H]1CN([C@H](C)CO)C(=O)Cc2cc(NC(=O)Nc3ccccc3)ccc2O[C@@H]1CN(C)Cc1ccc(C(F)(F)F)cc1` the inhibition was -0.517% (inactive). In the case of `CCCCCCCCn1c2c(c(=N)c3c1CCC3)CCCC2`, the inhibition is reported as 55.8% (active). With `CCCN1CCN(CCCNC(=O)CN2C(=O)COc3ccccc32)CC1` the inhibition was 5.75% (inactive). In the case of `CN(c1ccc2nc3ccccc3c(=O)n2n1)C1CCCCC1`, the inhibition is reported as 84.9% (active). With `CO[C@@H]1CN(C)C(=O)c2cc(NC(=O)C3CC3)ccc2OC[C@H](C)N(CC2CC2)C[C@H]1C` the inhibition was -3.56% (inactive). In the case of `COc1cccc(NC(=O)C[C@@H]2CC[C@H]3[C@@H](COc4ccc(NC(=O)C5CCC5)cc4C(=O)N3C)O2)c1`, the inhibition is reported as -3.34% (inactive). For `CCCC#Cc1ccc([C@H]2[C@H](CO)N3C(=O)CN(C(=O)c4ccc(F)cc4)C[C@@H]23)cc1`, the inhibition was -7.03% (inactive). For `CC(C)OCCCNC(=O)CN1C(=O)/C(=C/c2ccccc2F)Oc2ccccc21`, the inhibition was -9.7% (inactive). For `COc1cccc(-c2cnc3c(NC(C)=O)cc(-c4cc(F)ccc4OC)cn23)c1`, the inhibition was 41.5% (inactive). With `CC1(C(=O)NCc2ccco2)Cc2c(-c3ccc4c(c3)OCO4)ccnc2O1` (stereo not drawn) the inhibition was 57.5% (active). With `C[C@H](CO)N1C[C@H](C)[C@@H](CN(C)C(=O)Nc2ccc(F)cc2)OCCCC[C@H](C)Oc2ccc(NC(=O)c3ccncc3)cc2C1=O` the inhibition was -7.08% (inactive). For `C[C@@H]1CN([C@@H](C)CO)C(=O)Cc2cc(NC(=O)CCCCCC(=O)Nc3ccccc3N)ccc2O[C@@H]1CN(C)C(=O)NC1CCCCC1`, the inhibition was 2.61% (inactive). For `COc1ccc(-c2ccccc2[C@@H]2[C@@H](C#N)N(C(=O)NC3CCCC3)[C@H]2CO)cc1`, the inhibition was 4.32% (inactive). With `N#Cc1ccc(-c2ccc([C@H]3[C@H](CO)N4C(=O)CN(C(=O)Cc5ccccc5)C[C@@H]34)cc2)cc1` the inhibition was -6.19% (inactive). With `COc1ccc(NC(=O)C2Cc3c(-c4ccc5c(c4)OCO5)ccnc3O2)cn1` (stereo not drawn) the inhibition was 52.6% (active). For `CS(=O)(=O)N1CCN(C(=O)c2cc3ccccc3oc2=O)CC1`, the inhibition was -13.4% (inactive). With `CCOc1ccccc1N1CCN(C(=O)COc2ccc3c(C)cc(=O)oc3c2)CC1` the inhibition was 6.43% (inactive). With `COc1ccc(-c2cc(NC(C)=O)c3ncc(-c4cc(OC)c(OC)c(OC)c4)n3c2)cn1` the inhibition was 64.5% (active). With `COc1ccc(C#Cc2ccc3c(c2)[C@]2(C(=O)N3)[C@H](c3ccccc3OCCO)N3[C@H](c4ccccc4)[C@H](c4ccccc4)OC(=O)[C@H]3[C@@H]2C(=O)N2CCCCCCC2)cc1` the inhibition was 7.03% (inactive). In the case of `O=C(NC1CCCC1)N1CC(=O)N2[C@H](C1)[C@H](c1ccc(/C=C/c3ccccc3)cc1)[C@@H]2CO`, the inhibition is reported as 3.76% (inactive). For `COc1ccc(-c2noc(CNC(=O)C(C)Oc3ccccc3)n2)cc1` (stereo not drawn), the inhibition was -7.08% (inactive). In the case of `CC(C)C#Cc1ccc([C@H]2[C@@H](CO)N3CCCCN(C(=O)Nc4ccccc4)C[C@H]23)cc1`, the inhibition is reported as 1.61% (inactive). With `COc1cccc(-c2ccc3c(c2)[C@@H]2[C@@H](CCN2C(=O)CN2CCOCC2)[C@H](CO)N3)c1` the inhibition was -6.11% (inactive). In the case of `COC(=O)C[C@@H]1CC[C@@H]2[C@H](COc3ccc(NC(=O)Nc4cccc(F)c4)cc3C(=O)N2C)O1`, the inhibition is reported as 33.6% (inactive). For `COc1cnc(-c2ccccn2)nc1Oc1ccc(C(C)(C)C)cc1`, the inhibition was 18.9% (inactive). For `CC(C)C#Cc1ccc([C@H]2[C@@H](C#N)N(C(=O)CN(C)C)[C@H]2CO)cc1`, the inhibition was 2.38% (inactive). With `CC(C)(C)c1ccc(Oc2ccc(N)cc2)cc1` the inhibition was 65.3% (active). With `Cc1ccc(C)c(S(=O)(=O)N2CCN(c3ncnc4sccc34)CC2)c1` the inhibition was 51.5% (active). In the case of `COc1ccccc1CNC(=O)C[C@H]1C[C@H]2c3cc(NS(=O)(=O)c4ccc(F)cc4)ccc3O[C@H]2[C@@H](CO)O1`, the inhibition is reported as -1.41% (inactive). With `O=C(C[C@@H]1C=C[C@@H](NS(=O)(=O)c2ccccc2)[C@H](CO)O1)N1CCN(c2ccccc2)CC1` the inhibition was 2.46% (inactive). For `COc1ccc(CN(C)C[C@@H]2OCCCC[C@@H](C)Oc3ccc(NC(=O)Nc4ccc(C(F)(F)F)cc4)cc3C(=O)N([C@H](C)CO)C[C@H]2C)cc1`, the inhibition was 53.9% (active). In the case of `CCCNC(=O)N1CCC2(CC1)CN(C(=O)c1cccnc1)[C@@H](CO)c1[nH]c3cc(OC)ccc3c12`, the inhibition is reported as -3.43% (inactive). In the case of `O=c1cc(-c2ccccc2)[nH]c2cc(F)ccc12`, the inhibition is reported as 54.2% (active). With `C[C@@H]1CN([C@H](C)CO)C(=O)c2cccc(NS(=O)(=O)c3cn(C)cn3)c2O[C@H]1CN(C)S(=O)(=O)c1ccc(Cl)cc1` the inhibition was 1.45% (inactive). With `COc1cccc(-c2ccc([C@H]3[C@H]4CN(C(=O)NC(C)C)CC(=O)N4[C@H]3CO)cc2)c1` the inhibition was 1.6% (inactive). In the case of `O=C(C1CCOCC1)N1CC(=O)N2[C@H](CO)[C@H](c3ccc(C#Cc4cccc(F)c4)cc3)[C@H]2C1`, the inhibition is reported as 3.5% (inactive). For `Cc1cccc(-n2ncc3c(=O)[nH]c(SCC(=O)Nc4cc(C)on4)nc32)c1`, the inhibition was -9.98% (inactive). For `O=C(NC[C@@H]1[C@@H](c2ccccc2)[C@H](CO)N1C(=O)C1CCC1)NC1CCCC1`, the inhibition was 14.7% (inactive). In the case of `COc1ccc(Cn2c(=S)[nH]c3cc(C(=O)N4CCCCC4)ccc3c2=O)cc1`, the inhibition is reported as -2.4% (inactive). With `CCCC(=O)N1CC2(C1)CN(C(=O)COC)[C@@H](CO)c1c2c2ccc(OC)cc2n1C` the inhibition was 23.9% (inactive). In the case of `Cc1ccc(-c2cc(=O)c3ccc(F)cc3[nH]2)cc1`, the inhibition is reported as -5.43% (inactive). For `C[C@@H]1CN([C@H](C)CO)C(=O)c2cc(NS(=O)(=O)c3cn(C)cn3)ccc2O[C@@H]1CN(C)Cc1ccc(C(=O)Nc2ccccc2N)cc1`, the inhibition was -4.91% (inactive). For `CC(C)C(=O)Nc1ccc2c(c1)C(=O)N(C)[C@H]1CC[C@H](CC(=O)NCc3ccc(F)cc3)O[C@H]1CO2`, the inhibition was -4.82% (inactive). For `COCC(=O)Nc1ccc2c(c1)C(=O)N(C)C[C@@H](OC)[C@@H](C)CN(CC1CCCCC1)[C@@H](C)CO2`, the inhibition was -0.183% (inactive). In the case of `COc1cccc(NC(=O)C[C@H]2CC[C@@H]3[C@H](COc4ccc(NC(C)=O)cc4C(=O)N3C)O2)c1`, the inhibition is reported as -0.492% (inactive). In the case of `COc1ccc(NC(=O)C2(C)Cc3c(-c4ccc(C(N)=O)cc4)ccnc3O2)cc1` (stereo not drawn), the inhibition is reported as 9.42% (inactive).

Source: PubChem BioAssay AID651661 (Broad Institute, 2012)
